From PubChem BioAssay (Tox21)
Values joined by “and” are separate entries in the source; they are usually repeats but may differ in a detail not shown here. Identical values can stand only once. Some structures have more than one record in an assay (separate samples or runs), and their calls can disagree. Active and inactive are the calls of the source. Where a call stands in place of a potency, no number is given. Calls come from the whole dose curve.

biological target: Androgen receptor (Homo sapiens) (UniProt P10275); test: qHTS assay to identify small molecule agonists of the androgen receptor (AR) signaling pathway in the presence of an antagonist (AID 1259381); conditions: MDA-kb2 MMTV-luciferase, AR agonist + nilutamide, 16 h; series mostly up to 42.5 µM; note: nearly all actives have a fitted effect of over 15% in size
Source text: National Center for Advancing Translational Sciences [NCATS] NIH Chemical Genomics Center [NCGC] U.S. Environmental Protection Agency [EPA] National Institutes of Environmental Health Sciences [NIEHS] National Toxicology Program [NTP] Assay overview: Androgen receptor (AR) is an important member of nuclear receptor family. Its signaling plays a critical role in AR-dependent prostate cancer and other androgen related diseases. Considerable attention has been given in the past decades to develop methods to study and screen for the environmental chemicals that have the potential to interfere with metabolic homeostasis, reproduction, developmental and behavioral functions. Therefore AR binding assay for screening against androgen agonists and antagonists can be used to identify potential endocrine disruptors. MDA-kb2 cells (from ATCC, deposited by Wilson et al.) are human breast carcinoma cells that were stably transfected with a luciferase reporter gene under control of the MMTV promoter that contains response elements for both androgen receptor (AR) and glucocorticoid receptor (GR). This particular screening for measuring luciferase reporter gene activity using MDA-kb2 cells against Tox21 10K library compounds is a confirmation study on agonist mode screening in the presence of AR-antagonist compound (Nilutamide) at 3.0uM final concentration.
Assay Protocol Summary: MDA-kb2 cells (cells cultured without CO2) were dispensed at 3,000 cells/well in 4uL of culture medium into white wall/solid-bottom 1536-well plates (Corning Life Sciences, Corning, NY) using a Multidrop Combi (Thermo Fisher Scientific Inc., Waltham, MA) dispenser. The assay plates were incubated at 37C and 0% CO2 for 5hr. One uL of 3.0uM (final concentration) Nilutamide or assay buffer was added using two separate tips of Flying Reagent Dispenser (FRD, Aurora Discovery, San Diego, CA). Then 23nL of compounds dissolved in DMSO at 15 concentrations and positive controls were transferred to the assay plates using a Pintool station (Wako, San Diego, CA). The assay plates were incubated at 37C and 0% CO2 for 16hr. For luciferase read, 4uL/well ONE-Glo reagent (Promega Corporation, Madison, WI) was added to each well of the assay plates using FRD. After 30min incubation at room temperature, the luminescence signal was measured using a ViewLux plate reader (PerkinElmer, Shelton, CT).
Potency is the fitted concentration of half-maximal effect.

Androgen receptor (Homo sapiens), sequence (P10275 whole entry, looked up): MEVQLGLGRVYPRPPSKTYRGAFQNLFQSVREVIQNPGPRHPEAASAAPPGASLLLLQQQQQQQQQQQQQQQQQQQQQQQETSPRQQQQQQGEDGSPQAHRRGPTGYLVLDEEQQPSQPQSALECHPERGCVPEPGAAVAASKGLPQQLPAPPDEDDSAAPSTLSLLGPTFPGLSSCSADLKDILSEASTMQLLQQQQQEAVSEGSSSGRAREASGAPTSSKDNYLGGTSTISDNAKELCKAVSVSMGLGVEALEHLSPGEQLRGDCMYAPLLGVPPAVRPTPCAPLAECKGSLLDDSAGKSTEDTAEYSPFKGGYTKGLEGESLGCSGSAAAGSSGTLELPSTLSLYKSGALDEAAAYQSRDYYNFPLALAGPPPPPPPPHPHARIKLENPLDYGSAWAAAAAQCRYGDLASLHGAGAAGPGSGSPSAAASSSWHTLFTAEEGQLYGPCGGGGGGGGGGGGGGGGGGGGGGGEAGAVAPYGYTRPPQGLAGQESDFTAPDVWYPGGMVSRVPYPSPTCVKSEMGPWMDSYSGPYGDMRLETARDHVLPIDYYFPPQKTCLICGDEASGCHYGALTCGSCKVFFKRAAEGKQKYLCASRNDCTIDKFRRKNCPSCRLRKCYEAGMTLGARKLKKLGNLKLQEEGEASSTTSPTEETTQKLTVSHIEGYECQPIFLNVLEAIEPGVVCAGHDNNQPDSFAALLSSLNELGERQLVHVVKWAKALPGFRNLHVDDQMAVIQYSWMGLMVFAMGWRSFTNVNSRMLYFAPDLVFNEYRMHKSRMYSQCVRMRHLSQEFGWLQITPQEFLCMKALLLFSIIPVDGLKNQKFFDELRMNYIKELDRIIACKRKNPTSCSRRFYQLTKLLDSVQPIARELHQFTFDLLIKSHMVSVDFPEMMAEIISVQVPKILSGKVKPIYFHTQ

Structure (SMILES) | Potency
NC(=O)COCCN1CCN(C(c2ccccc2)c2ccc(Cl)cc2)CC1 (stereo not given) | inactive
NS(=O)(=O)c1cc(C(=O)NN2C[C@H]3[C@H]4CCC(C4)[C@H]3C2)ccc1Cl | inactive
CC(C)NC(=O)NC(C)C | inactive
NS(=O)(=O)c1cc2c(cc1Cl)NC(C1CC3C=CC1C3)NS2(=O)=O (stereo not given) | inactive
CN1CCN(c2cc3c(cc2F)c(=O)c(C(=O)O)cn3-c2ccc(F)cc2)CC1 | 26.6 µM (active)
COC(=O)[C@@H](N)Cc1ccc(O)c(O)c1 | inactive
CCOc1ccc(C(=O)OCCN(CC)CC)cc1 | inactive
CC1(C)C(O)C(C)(C)C1O (stereo not given) | inactive
Cc1cnc(NS(=O)(=O)c2ccc(N)cc2)nc1 | inactive
COc1ccc2c(c1)c(CC(=O)OCC(=O)O)c(C)n2C(=O)c1ccc(Cl)cc1 | inactive
FC1(F)C(F)(F)C(F)(F)C2(F)C(F)(F)C(F)(F)C(F)(F)C(F)(F)C2(F)C1(F)F (stereo not given) | inactive
O=C(c1ccccc1)C1CCCCC1 | inactive
CC(C)(CC(=O)O)C(=O)O | inactive
CC(C)(c1ccc(O)cc1)c1ccc(O)cc1 | inactive and 27.8 µM (active)
C=C(C)CS(=O)(=O)O | inactive
CCn1ccnc1CC1COc2ccccc2O1 (stereo not given) | inactive
NS(=O)(=O)c1ccc(C(=O)O)cc1 | inactive
CCCCOCCOCCOCc1cc2c(cc1CCC)OCO2 | inactive
N=C(N)c1ccc2cc(OC(=O)c3ccc(N=C(N)N)cc3)ccc2c1 | inactive
ClC(Cl)(Br)Br | inactive

Structure (SMILES) | Potency
CCCCNC(=O)NCCCC | inactive
CCn1nc(C(=O)O)c(=O)c2cc3c(cc21)OCO3 | inactive
O=S(O)CO | inactive
CC(C)(O)C(=O)c1ccccc1 | inactive
CC(=O)Nc1ccc(S(N)(=O)=O)cc1 | inactive
O=C1CC2CC1C1CCCC21 (stereo not given) | 27.3 µM (active)
CCc1cccc2c(CCO)c[nH]c12 | inactive
CN1N=C(C(N)=O)CCC1=O | inactive
CC(=O)CC(C)C | inactive
CO[C@]12C[C@@H](COC(=O)c3cncc(Br)c3)CN(C)[C@@H]1Cc1cn(C)c3cccc2c13 | inactive
CC(=O)OCC(CCn1cnc2cnc(N)nc21)COC(C)=O | inactive
O=C(O)COc1nn(Cc2ccccc2)c2ccccc12 | 33.5 µM (active)
CS(=O)(=O)O | inactive
CCSC(=O)N(CC(C)C)CC(C)C | inactive
CC(NC(CCc1ccccc1)C(=O)O)C(=O)N1C(=O)N(C)CC1C(=O)O (stereo not given) | inactive
CCOC(=O)c1c(C)n(C)c2ccc(O)cc12 | inactive
O=c1cc(-c2ccccc2)oc2ccccc12 | inactive and 4.3 µM (active)
C=C(C)C(=O)OCCCCCCCC(C)C | inactive
OC1CCCCC1c1ccccc1 (stereo not given) | inactive
CN1CC(=O)NC1=N | inactive
